About 79,000 compounds went through this panel and 15% of them were active in at least one assay; those are over-represented in the sample as a whole. Unmarked numbers belong to inactive results. Calls of active or inactive are those of the source. No stated cut-off is given here; in the data, active means growth inhibition above about 70%; inactive means the rest.
Test: NCI Yeast Anticancer Drug Screen. Data for the rad50 strain (AID 155);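 further: 0% = growth of vehicle-only cultures of the same strain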
Conditions: S. cerevisiae rad50 strain growth inhibition; at 50.0 µM; hits give high values
Summary of the method: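 Vehicle-treated cultures provide the reference for the growth inhibition reported for compound-exposed, repair-deficient yeast.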

Going from `O=c1[nH]n(Cc2ccccn2)c2ccc([N+](=O)[O-])cc12` to `Cc1cn(CC(O)c2cc3ccccc3[nH]2)c(=O)[nH]c1=O` (stereo not given), the growth inhibition rises from 4.1% to 9.7%.

Going from `CCOC(=O)CCCCCCC(=O)OCC` to `CCCCCCCC/C=C/CCCCCCCC(=O)O`, the growth inhibition falls from 19.1% to -25%.

Compared with `O=C(O)CCC(=O)c1ccc2c3c1CCCC3CC2` (stereo not given), `CC(=O)Nc1ccc(O)c(C(=O)O)c1` is lower in growth inhibition: 52.8% for the first, -8.6% for the second.

Going from `CCc1ccc(OC(C)=O)cc1` to `COc1ccc(C(O)Cc2ccccc2)cc1` (stereo not given), the growth inhibition falls from 12.5% to -4.9%.

Compared with `Cc1ccc(/C(O)=C/C(=O)C(=O)NN=C(c2ccccc2)c2ccccc2)cc1`, `CC1=C(C(=O)Nc2ccccc2C)C(c2ccccc2)C(C(=O)Nc2ccccc2C)=C(C)N1` is higher in growth inhibition: 5.9% for the first, 10.7% for the second.

Compared with `O=C(CC12C3C4C1C1C2C3C41CC(=O)NO)NO` (stereo not given), `O=C(O)C12C3CCC(CC3)C1(C(=O)O)C1CCC2C1` (stereo not given) is lower in growth inhibition: -28.8% for the first, -57.6% for the second.

Going from `Cc1ccc(S(=O)(=O)C2=c3nc4ccccc4cc3=C3C(=O)c4ccccc4C(=O)C32)cc1` (stereo not given) to `Cc1ccc(S(=O)(=O)NC2C(=O)c3ccccc3C(=O)C2n2ccnc2)cc1` (stereo not given), the growth inhibition rises from -14.3% to 4.85%.

Compared with `Oc1ccc(Cl)cc1-c1cc(-c2ccccc2)nc(=S)[nH]1`, `O=C(NC(=S)Nc1cccc(Cl)c1)c1ccccc1` is higher in growth inhibition: -12.7% for the first, 15.9% for the second.

Compared with `c1ccc(-c2cc(-c3cc(-c4ccccc4)n(-c4ccccc4)n3)nn2-c2ccccc2)cc1`, `c1ccc(N=C2N=c3ccccc3=C2c2c(Nc3ccccc3)[nH]c3ccccc23)cc1` is higher in growth inhibition: -2.9% for the first, 20.4% for the second.

First: O=C(/C=C/c1ccccc1)NC(=S)Nc1ccc(F)c([N+](=O)[O-])c1
Second: CCCCC(=O)c1cc2ccccc2c2ccccc12
The growth inhibition of the first is higher: 7.6% for the first, -3.7% for the second.

First: NCCSSCCCCSSCCN
Second: COC(=O)CN(CC(=O)OC)C(C)=O
The growth inhibition of the first is higher: -8.95% for the first, -9.2% for the second.

First: Cc1c(-c2nc(N)nc(C3CC3)c2C)nc(N)nc1C1CC1
Second: COc1cc2c(cc1OC)-c1cc3cc(OC)c(OC)cc3c(C)[n+]1CC2 (tested in a mixture with another compound)
The growth inhibition of the first is lower: 4.55% for the first, 6.25% for the second.

Compared with `O=C1NC(N2CCCC(CO)C2)=N/C1=C\c1ccc(Cl)cc1` (stereo not given), `O=C1NC(N2CCCCC2)=N/C1=C\c1ccco1` is lower in growth inhibition: 25.6% for the first, -11.8% for the second.

First: CC(C)C(=O)C(F)(F)F
Second: CN(C)CC(CN(C)C)C(=O)C(C)(C)C
The growth inhibition of the first is higher: 14.3% for the first, 9.45% for the second.

First: Cc1ccc(/C=C/c2ccc3ccccc3c2)cc1
Second: Cc1ccc(NC(=O)c2cc3cc(N=Nc4ccc(Br)cc4)ccc3oc2=O)cc1
The growth inhibition of the first is lower: -6.6% for the first, 16% for the second.

Compared with `O=[N+]([O-])c1ccccc1OC1OC(CO)C(O)C(O)C1O` (stereo not given), `Clc1cccc[n+]1CCc1ccccc1` is higher in growth inhibition: -2.35% for the first, 9.4% for the second.

Compared with `Cc1ccc(S(=O)(=O)NNC(=O)c2cccnc2)cc1`, `CS(=O)(=O)N(CCC#N)c1ccc(C=O)cc1` is higher in growth inhibition: -11.4% for the first, 20.4% for the second.

Going from `COC1C=C(Br)C(=O)C(C)O1` (stereo not given) to `N#CC1(C#N)CC1c1ccccc1` (stereo not given), the growth inhibition rises from 5.7% to 8.55%.

Compound `O=C(Nc1ccc(NC(=O)Nc2cc(C(F)(F)F)ccc2Oc2ccc(Cl)c(Cl)c2)cc1)Nc1cc(C(F)(F)F)ccc1Oc1ccc(Cl)c(Cl)c1` has a growth inhibition of -28.2%.

In the case of `CCCc1c(O)c(=O)c2c(OC)cc(OC)c3c4c(OC)cc(OC)c5c(=O)c(O)c(CCC)c(c1c23)c54`, the growth inhibition is reported as 86.1% (active).
With `CCCCCCCCCCN=C(N)CSSCC(N)=NCCCCCCCCCC` the growth inhibition was 96.2% (active).
For `Oc1ccc(-c2csc(Nc3ccccn3)n2)cc1O`, the growth inhibition was 98.4% (active).

Test: NCI Yeast Anticancer Drug Screen. Data for the mec2-1 strain (AID 157)
Conditions: S. cerevisiae mec2-1 strain, at 50.0 µM, hits give high values
Summary of the method: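 Yeast mec2-1 mutant treated with compound. Readout: growth inhibition vs vehicle controls.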

First: O=c1[nH]n(Cc2ccccn2)c2ccc([N+](=O)[O-])cc12
Second: Cc1cn(CC(O)c2cc3ccccc3[nH]2)c(=O)[nH]c1=O (stereo not given)
The growth inhibition of the first is lower: -7.8% for the first, 13.6% for the second.

First: CCOC(=O)CCCCCCC(=O)OCC
Second: CCCCCCCC/C=C/CCCCCCCC(=O)O
The growth inhibition of the first is higher: 5.35% for the first, -37.2% for the second.

Compared with `O=C(O)CCC(=O)c1ccc2c3c1CCCC3CC2` (stereo not given), `CC(=O)Nc1ccc(O)c(C(=O)O)c1` is lower in growth inhibition: 51.5% for the first, 7.3% for the second.

First: CCc1ccc(OC(C)=O)cc1
Second: COc1ccc(C(O)Cc2ccccc2)cc1 (stereo not given)
The growth inhibition of the first is higher: 10.6% for the first, -19.4% for the second.

First: Cc1ccc(/C(O)=C/C(=O)C(=O)NN=C(c2ccccc2)c2ccccc2)cc1
Second: CC1=C(C(=O)Nc2ccccc2C)C(c2ccccc2)C(C(=O)Nc2ccccc2C)=C(C)N1
The growth inhibition of the first is lower: -11.9% for the first, 15.2% for the second.

Compared with `O=C(CC12C3C4C1C1C2C3C41CC(=O)NO)NO` (stereo not given), `O=C(O)C12C3CCC(CC3)C1(C(=O)O)C1CCC2C1` (stereo not given) is higher in growth inhibition: -28.1% for the first, -12.4% for the second.

Going from `Cc1ccc(S(=O)(=O)C2=c3nc4ccccc4cc3=C3C(=O)c4ccccc4C(=O)C32)cc1` (stereo not given) to `Cc1ccc(S(=O)(=O)NC2C(=O)c3ccccc3C(=O)C2n2ccnc2)cc1` (stereo not given), the growth inhibition rises from -18.9% to -1.8%.

Going from `Oc1ccc(Cl)cc1-c1cc(-c2ccccc2)nc(=S)[nH]1` to `O=C(NC(=S)Nc1cccc(Cl)c1)c1ccccc1`, the growth inhibition rises from -34.8% to 26.5%.

First: c1ccc(-c2cc(-c3cc(-c4ccccc4)n(-c4ccccc4)n3)nn2-c2ccccc2)cc1
Second: c1ccc(N=C2N=c3ccccc3=C2c2c(Nc3ccccc3)[nH]c3ccccc23)cc1
The growth inhibition of the first is lower: -13.2% for the first, 5.5% for the second.

Compared with `O=C(/C=C/c1ccccc1)NC(=S)Nc1ccc(F)c([N+](=O)[O-])c1`, `CCCCC(=O)c1cc2ccccc2c2ccccc12` is lower in growth inhibition: 6.05% for the first, -20.4% for the second.

Going from `NCCSSCCCCSSCCN` to `COC(=O)CN(CC(=O)OC)C(C)=O`, the growth inhibition falls from -0.7% to -4.35%.

First: Cc1c(-c2nc(N)nc(C3CC3)c2C)nc(N)nc1C1CC1
Second: COc1cc2c(cc1OC)-c1cc3cc(OC)c(OC)cc3c(C)[n+]1CC2 (tested in a mixture with another compound)
The growth inhibition of the first is lower: -9.1% for the first, 0% for the second.

Going from `O=C1NC(N2CCCC(CO)C2)=N/C1=C\c1ccc(Cl)cc1` (stereo not given) to `O=C1NC(N2CCCCC2)=N/C1=C\c1ccco1`, the growth inhibition rises from -10.9% to 0.2%.

First: CC(C)C(=O)C(F)(F)F
Second: CN(C)CC(CN(C)C)C(=O)C(C)(C)C
The growth inhibition of the first is higher: 2.45% for the first, -1.95% for the second.

Going from `Cc1ccc(/C=C/c2ccc3ccccc3c2)cc1` to `Cc1ccc(NC(=O)c2cc3cc(N=Nc4ccc(Br)cc4)ccc3oc2=O)cc1`, the growth inhibition rises from -9.3% to 28.1%.

Going from `O=[N+]([O-])c1ccccc1OC1OC(CO)C(O)C(O)C1O` (stereo not given) to `Clc1cccc[n+]1CCc1ccccc1`, the growth inhibition rises from -5.6% to 22.9%.

Going from `Cc1ccc(S(=O)(=O)NNC(=O)c2cccnc2)cc1` to `CS(=O)(=O)N(CCC#N)c1ccc(C=O)cc1`, the growth inhibition falls from 18.7% to -24.7%.

Going from `COC1C=C(Br)C(=O)C(C)O1` (stereo not given) to `N#CC1(C#N)CC1c1ccccc1` (stereo not given), the growth inhibition rises from 1.3% to 10.7%.

`O=C(Nc1ccc(NC(=O)Nc2cc(C(F)(F)F)ccc2Oc2ccc(Cl)c(Cl)c2)cc1)Nc1cc(C(F)(F)F)ccc1Oc1ccc(Cl)c(Cl)c1` showed a growth inhibition of -45.4%.

For `CCCc1c(O)c(=O)c2c(OC)cc(OC)c3c4c(OC)cc(OC)c5c(=O)c(O)c(CCC)c(c1c23)c54`, the growth inhibition was 89.4% (active).
In the case of `CCCCCCCCCCN=C(N)CSSCC(N)=NCCCCCCCCCC`, the growth inhibition is reported as 97% (active).
In the case of `Oc1ccc(-c2csc(Nc3ccccn3)n2)cc1O`, the growth inhibition is reported as 99% (active).

Reference: PubChem BioAssay (NCI)
